GLP1R inv ag: acts as inverse agonist at human GLP-1 receptor; P43220; HEK293 GLP-1R CRE-luciferase, luminescence, 24 h; GLP-1R form is constitutively active; Potency, µM (doses to about 38.3 µM), for inactives: at the highest dose activity change, negative = inhibition, most hits filed as inhibitors; hit rate 1.6% among 410,000; AID 624417; further: potency means the concentration at half of the fitted maximal effect; on the % scale 0 is the no-effect control and ±100 the full control effect; nearly all actives have a fitted effect of over 55% in size
Target sequence (P43220 whole entry, looked up): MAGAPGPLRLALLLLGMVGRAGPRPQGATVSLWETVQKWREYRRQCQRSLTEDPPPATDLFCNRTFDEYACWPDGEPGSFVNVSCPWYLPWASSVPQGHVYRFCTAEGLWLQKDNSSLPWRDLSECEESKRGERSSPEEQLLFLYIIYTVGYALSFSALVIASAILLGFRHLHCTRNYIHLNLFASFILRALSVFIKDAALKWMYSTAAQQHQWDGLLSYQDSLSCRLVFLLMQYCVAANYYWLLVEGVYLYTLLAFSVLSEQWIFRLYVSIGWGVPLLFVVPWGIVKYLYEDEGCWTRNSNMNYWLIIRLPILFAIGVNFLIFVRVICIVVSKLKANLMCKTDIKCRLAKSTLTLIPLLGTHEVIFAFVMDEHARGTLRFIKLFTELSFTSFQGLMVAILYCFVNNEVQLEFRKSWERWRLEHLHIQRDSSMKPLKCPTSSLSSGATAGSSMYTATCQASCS
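Inverse agonists were sought by their lowering of basal cAMP reporter luciferase output in HEK293 cells stably carrying constitutively active human GLP-1R, after 24 h compound treatment.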
Mm-Cpn inhibitor: blocks the Methanococcus maripaludis chaperonin Mm-Cpn; Potency, µM (highest dose often 76.9 µM), for the others: at the highest dose activity, negative = inhibition, most hits filed as inhibitors; hit rate 0.031% among 330,000; purified Mm-Cpn ATPase, ADP Transcreener TR-FRET; AID 504842; further: potency means the concentration at half of the fitted maximal effect; on the % scale 0 is the no-effect control and ±100 the full control effect; nearly all actives have a fitted effect of over 80% in size
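ATP (10 uM final) was added to archaeal chaperonin (25 nM final) after 10 min exposure to test compound at 37°C; after 30 min further incubation, ADP was detected by competitive TR-FRET.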
CCT chaperon mod: cytosolic chaperonin activity modulation | hit rate 0.3% among 360,000 | activity change, % (test concentration not listed), hits read low | AID 651819 | purified chaperonin ATPase assay, HTRF ADP detection, 30 min; in the data active means activity change below about -30%; further: on the % scale 0 is the no-effect control and ±100 the full control effect
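Enzyme 40 or 20 nM (batch-dependent) in Tris pH 7.4/KCl/MgCl2/DTT; cpd 76 uM single point; ATP 10 uM; 30 min 37 °C; Transcreener ADP HTRF detection, 30 min RT; ratio 665/615.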
GLP1R ag: agonists of human GLP-1 receptor; P43220; HEK293 GLP-1R CRE-luciferase, luminescence, 4-6 h; cells express a hypersensitive GLP-1R form; Potency, µM (doses to about 45.6 µM), inactives show at the highest dose activation, actives largely listed as activators; hit rate 0.007% among 380,000; AID 624172; further: potency means the concentration at half of the fitted maximal effect; % of control where 0% means no effect
HEK293 tox: cytotoxicity in counter-screen for GLP-1R inverse agonists; HEK293 cAMP-luciferase reporter cells, luminescence, 24 h; hit rate 0.13% among 410,000; Potency, µM (titrated, usually from 38.3 µM), for inactives: at the highest dose activity change, negative = inhibition, hits mostly inhibitors;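 further: loss of luciferase light is scored as toxicity; potency means the concentration at half of the fitted maximal effect; on the % scale 0 is the no-effect control and ±100 the full control effect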
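MLSMR compounds, 24 hr on cells at 37 deg C/5% CO2; luminescence after luciferase reagent (12 min RT). Inhibition counted as the undesired cytotoxic outcome.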
uPA surface inh: inhibitors of cell surface uPA generation; Potency, µM (top dose mostly 38.3 µM), for inactives: at the highest dose activity change, negative = inhibition, usual class: inhibitors; cell surface uPA generation assay, qHTS; AID 540303; hit rate 0.31% among 330,000; active means well fitted inhibition curve with a large enough effect; inconclusive means small, poorly fitted or top-dose-only effect; inactive means no such curve, though single readings can be large or run the other way; tested in mouse RAW 264.7 cells; further: potency means the concentration at half of the fitted maximal effect; on the % scale 0 is the no-effect control and ±100 the full control effect; nearly all actives have a fitted effect of over 55% in size
* hit, by the source's call; ? = inconclusive; · = not tested or not shown; [ ] = dose if it differs, or a comment. The list is not random: actives were taken first. Their share in the collection is about 2.2%. Unless noted, the call rests on the fitted dose curve; in most records, active means well fitted curve in the direction sought with a large enough effect; inconclusive means small, poorly fitted or top-dose-only effect, or another doubt; inactive means no such curve, though single readings can be large; an effect the other way counts as inactive or inconclusive.

SMILES | GLP1R inv ag | Mm-Cpn inhibitor | CCT chaperon mod | GLP1R ag | HEK293 tox | uPA surface inh
Cc1cccc(-n2ncc3c(NC4CCCCC4)ncnc32)c1 | ? | ? | 0 | 6% | -8% | 11µM*
CC1=C(C(=O)OC2CCCC2)C(c2ccccc2C(F)(F)F)CC(=O)N1 (stereo not drawn) | ? | · | · | -2% | 4% | ·
CCCCCCCCCCCCCCCCn1cc[n+](CC(C)=O)c1 | 4.5µM* | 1% | -1 | -1% | ? | ?
Cc1c(C(=O)OCc2ccccc2)[nH]c2c1C(=O)CC(c1ccco1)C2 (stereo not drawn) | -60% | -13% | 0 | 12% | -28% | 1µM*
CCOC(=O)C(Sc1cc(-c2ccccc2)nc2ncnn12)C(C)=O (stereo not drawn) | ? | 0% | 2 | 1% | 3.5µM* | 5%
Cc1ccc(CNC(=O)c2cccn2-c2nnc(N3CCCCC3)s2)cc1 | -2% | · | · | · | -16% | ·
COc1ccc(S(=O)(=O)NCC(c2ccco2)N2CCc3ccccc32)cc1 (stereo not drawn) | 6.3µM* | 1% | 0 | -1% | -7% | 0%
CC(C)c1ccccc1NC(=O)Nc1nc(C(N)Cc2ccc(C(F)(F)F)cc2)cs1 (stereo not drawn) | 13µM* | · | 0 | -23% | ? | ·
CCc1ccccc1NC(=O)c1ccc(CN2C(=O)CCn3nc(C)cc32)cc1 | -6% | · | · | · | 15% | ·
O=c1c(N2CCN(c3cccc(Cl)c3)CC2)csc2ccccc12 | -2% | · | · | · | -17% | ·
O=S(=O)(NNc1ccc(Cl)nn1)c1ccc(F)cc1 | 50% | 1% | -69* | 0% | 1% | 6%
C/C(=N\Nc1nc(N2CCOCC2)nc(N2CCOCC2)n1)c1cccs1 | -5%[7.66 µM] | 1% | -2 | 8% | 9%[7.66 µM] | 0%
COc1ccccc1NC(=O)Nc1ccc(C(=O)N2CCCCC2)cc1 | 8.9µM* | 0% | 1 | 8% | -14% | ?
COC(=O)C1=C(C)NC(C)=C(C(=O)O[C@H]2CCN(Cc3ccccc3)C2)C1c1cccc([N+](=O)[O-])c1 (stereo partly drawn) | · | · | · | -4% | · | ·
CCC(C)NC(=O)C1CCN(C(=O)c2cc3sccc3n2Cc2ccc(Cl)cc2)CC1 (stereo not drawn) | -16% | · | · | · | -7% | ·
CCOc1cc(N2CCOCC2)c(OCC)cc1NC(=O)CC12CC3CC(CC(C3)C1)C2 | 1µM* | -1% | 0 | 9% | -13% | 7%
O=C(Nc1ccc(Cn2cccn2)cc1)c1ccc(COc2cccc(Br)c2)cc1 | 5µM* | -2% | 0 | 1% | -3% | 0%
COc1ccc(Br)cc1/C(C)=N/NC1=NCCN1 | 0% | 1% | -1 | -5% | -2% | -10%
CSc1nc(Cl)c(Cc2ccc(OC(C)C)cc2)c(N2CCOCC2)n1 | 13µM* | 0% | 0 | 8% | 12% | 11%
COCCN1CCN(c2cc(-c3ccccc3)nc3cc(-c4cccc(F)c4)nn23)CC1 | 7.9µM* | -2% | 0 | -18% | 66% | 8%
Nc1ccccc1C(=O)NCC1(c2ccccc2)CCCC1 | 3.2µM* | -2% | 2 | -4% | 0% | 1%
Cc1ccc(N2CC(NC(=O)C3CCCC3)CC2=O)cc1 (stereo not drawn) | 20% | · | · | · | 0% | ·
CC(C)c1cnc2c(c1SCc1ccc([N+](=O)[O-])cc1)c(=O)n(C)c(=O)n2C | 15% | · | · | · | 1% | ·
CCCc1ccc(S(=O)(=O)NCC2CCCN2CC)cc1 (stereo not drawn) | -25% | 0% | -2 | -1% | -7% | -2%
CN(C)CCCN(C(=O)CCc1ccccc1)c1nc2ccc(Cl)cc2s1 | 3.5µM* | 1% | 3 | 0% | ? | -4%
SMILES | GLP1R inv ag | Mm-Cpn inhibitor | CCT chaperon mod | GLP1R ag | HEK293 tox | uPA surface inh
CN(C)S(=O)(=O)c1ccc(C(=O)NCCSc2c(-c3ccc(Br)cc3)[nH]c3ccccc23)cc1 | 5% | · | · | · | 0% | ·
CCCOc1ccc(CNC(=O)c2ccc3c(c2)N(Cc2ccccc2)CCS3)cc1 | ? | · | · | · | 0% | ·
Cc1ccccc1CC1(CO)CCCN(Cc2ccn[nH]2)C1 (stereo not drawn) | ? | -3% | 1 | 6% | -3% | 2%
Cc1ccc(NC(=O)NCC2CCN(Cc3cccc(Cl)c3)CC2)cc1Cl | 2.2µM* | 0% | -1 | 3% | ? | 1%
COc1ccc(-c2cn3c(n2)sc2cc(C(=O)NC(C)C45CC6CC(CC(C6)C4)C5)ccc23)cc1 (stereo not drawn) | 38% | · | · | · | 2% | ·
Cc1ccc(C)c(N(C(=O)Cc2cccs2)C(C(=O)NC2CCCC2)c2ccc(C)o2)c1 (stereo not drawn) | -2% | 2% | 0 | -2% | -13% | -8%
N#Cc1ccc(OCC(=O)OCC(=O)c2ccccc2)cc1 | 0% | 1% | -33* | 1% | -2% | 4%
O=C(NCCCN1CCN(c2ccc(F)cc2)CC1)Nc1ccccc1Cl | ? | · | · | -2% | 4% | ·
CC(C)(C)c1ccc(C(=O)N2CCCC2c2cccs2)cc1 (stereo not drawn) | 11µM* | 3% | 2 | 5% | 13% | 1%
CCOc1ccc(NC(=O)CSc2nnc(CNC(=O)C34CC5CC(CC(C5)C3)C4)n2CC)cc1 | -3% | · | · | 0% | 5% | ·
CC(C)C(c1nnnn1Cc1ccccc1)N1CCN(Cc2ccc3c(c2)OCO3)CC1 (stereo not drawn) | 8.9µM* | 1% | -1 | 5% | 23% | 0%
Cc1cc(NC(=O)N2CCC(CN3CCOCC3)CC2)ccc1Br | -5% | · | · | · | -1% | ·
COc1ccc(S(=O)(=O)N2N=C(c3cccc(NS(C)(=O)=O)c3)CC2c2ccco2)cc1 (stereo not drawn) | ? | -2% | -69* | -5% | -17% | -11%
Cc1ccc(-c2csc(-c3cc4c([nH]c3=O)CC(c3ccccc3)CC4=O)n2)cc1 (stereo not drawn) | ? | · | · | · | -19% | ·
Cc1ccc(NC(=O)Cn2ncn3c(cc4ccccc43)c2=O)cc1C | -22% | · | · | · | -2% | ·
Cc1onc(-c2ccccc2)c1C(=O)Nc1cccc(OC(C)C)c1 | 11µM* | -2% | 1 | -4% | -8% | 5%
O=C(CN1C(=O)c2ccccc2C1=O)NC1CCS(=O)(=O)C1 (stereo not drawn) | 26% | · | 1 | 4% | -2% | ·
CCc1ccc(NC(=O)CN2C(=O)C(c3ccc(Cl)cc3)=NC23CCCCC3)cc1 | 11µM* | · | · | · | -9% | ·
CCN(CC)CC1C(=O)N(c2ccc(OC)cc2)C1c1ccccc1 (stereo not drawn) | 10µM* | 0% | 2 | 13% | 1% | -3%
S=c1nc[nH]c2c1cnn2-c1ccccc1 | 11% | -4% | -1 | 16% | -1% | 14%
CCC(C)c1ccc(O)c(NC(=S)NC(=O)c2cccs2)c1 (stereo not drawn) | 8.9µM* | · | -2 | 9% | -14% | ·
COc1ccc2c(c1)c1c(c(=O)n(-c3cccc(Cl)c3)c(=O)n1CC(=O)N1CCCC1)n2C | 1% | · | · | -1% | 3% | ·

Bioassay records as filed in PubChem.
